This assay deals with Concanavalin-A (Canavalia ensiformis) (UniProt P02866). Put plainly: ConA small-molecule binders, primary screen, artefact control for SMM control protein annotation, biochemical, small-molecule microarray, Alexa647 label, 635 nm (AID 1127).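 Further: z combines 667 nm emission intensity with signal-to-noise across three replicate slides.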 Particulars: ConA-A647 binding fluorescence, higher = more signal.
Sequence of Concanavalin-A (Canavalia ensiformis) (P02866 whole entry, looked up): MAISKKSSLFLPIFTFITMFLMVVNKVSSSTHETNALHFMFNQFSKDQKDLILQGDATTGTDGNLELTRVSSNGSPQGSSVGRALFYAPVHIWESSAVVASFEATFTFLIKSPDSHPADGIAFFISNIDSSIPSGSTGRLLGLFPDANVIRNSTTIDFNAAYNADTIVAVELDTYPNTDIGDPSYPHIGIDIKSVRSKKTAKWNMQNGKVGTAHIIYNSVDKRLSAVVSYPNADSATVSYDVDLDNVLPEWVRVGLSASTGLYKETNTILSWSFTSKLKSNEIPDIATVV
As to `CN1C(=O)C2C=CC(C(O)C#Cc3ccccc3)N(Nc3ccccc3)C2C1=O` (stereo not drawn), the composite z-score came out at 1.09. Under `CN(C)c1ccc(C(O)C2C=CC3C(=O)N(c4ccccc4)C(=O)C3N2Nc2ccc([N+](=O)[O-])cc2)cc1` (stereo not drawn) stands 1.05; under `CN(C)C(=O)[C@@]1(Cc2ccccc2CN=[N+]=[N-])N=C(c2ccc(OCCCO)cc2)O[C@H]1c1ccccc1CN=[N+]=[N-]`, 1.07; under `O=C1OCC=C[C@H]2OC34C=CCN(Cn5nnc6ccccc65)C(=O)[C@H]3N(CCCO)C(=O)[C@@H]4[C@@H]12` (stereo partly drawn), -0.0288. The result for `C[N+](C)(C)CCCCCCNC(=O)[C@H]1C[C@H]2C(=O)N[C@@H](Cc3ccccc3)C(=O)N2[C@H]1c1ccc(O)cc1` reads 0.547. The result for `COCCOC(=O)N1C(=O)[C@@]2(c3cc(C#CCCO)ccc31)[C@H](C(=O)Nc1nc3ccccc3s1)[C@H]1C(=O)O[C@H](c3ccccc3)[C@H](c3ccccc3)N1[C@@H]2c1ccccc1OCCO` reads 1.14; that for `COc1cc2c(cc1OC)CN(C(=O)[C@@H]1[C@H]3C(=O)O[C@H](c4ccccc4)[C@H](c4ccccc4)N3[C@H](c3ccc(OCCO)cc3)[C@@]13C(=O)Nc1ccc(C#CC4(O)CCCCCC4)cc13)CC2`, 1.13; that for `COc1cc(CO)cc(I)c1O[C@H]1C=C(C(=O)NCCO)C[C@@H](NCc2ccc(F)cc2)[C@@H]1O`, 0.0901. Consider `[N-]=[N+]=NCc1ccccc1C[C@@]1(C(=O)NCc2ccccc2)N=C(c2ccc(OCCCO)cc2)O[C@@H]1c1ccccc1N=[N+]=[N-]`, for which the composite z-score was 0.725.

`O=C(CS)NCCCCCNC(=O)[C@@H]1C[C@@H]2C(=O)N3CCC[C@H]3C(=O)N2[C@@H]1c1cccc(OCCO)c1` returned a composite z-score of 0.91. Under `C=C(C)c1cc2c(c(CCCCCC)n1)[Si](C(C)C)(C(C)C)OC2` stands -0.277; under `CCCCC(O)C1C=CC2C(=O)N(c3ccccc3)C(=O)C2N1Nc1ccc(C(C)C)cc1` (stereo not drawn), 1.07. Under `COCCOC(=O)N1C(=O)[C@@]2(c3cc(C#CC4=CCCCC4)ccc31)[C@H](c1ccc(OCCO)cc1)N1[C@H](c3ccccc3)[C@H](c3ccccc3)OC(=O)[C@H]1[C@@H]2C(=O)N1CCN(c2ncccn2)CC1` stands 0.713. Take `C=C(COC)/C(=C/C[C@H](OC(C)=O)c1ccc(OCCO)cc1)c1cc(C(=O)OC)ccc1OC`: the composite z-score came to 0.519. Take `CC1CC/C=C\[C@H]2OC34C=CCN(c5ccc(Cl)cc5)C(=O)[C@H]3N(CCCCCO)C(=O)[C@]4(C)C2C(=O)O1` (stereo partly drawn): the composite z-score was -1.03. Under `CN1C(=O)C2C=CC(C(O)c3cccc(O)c3)N(Nc3ccccc3)C2C1=O` (stereo not drawn) stands 0.312; under `O=C1NC(=O)C2C1C=CC(C(O)c1c(F)cccc1Cl)N2Nc1ccc(Cl)cc1Cl` (stereo not drawn), 0.44. The result for `COc1ccc([Si](C)(C)[C@@H]2[C@@H](CCO)O[C@]3(C(=O)N(Cc4ccc(N5CCCCC5=O)cc4)c4ccccc43)[C@H]2C)cc1` reads 1.12; that for `C=CCC(OC(C)=O)[C@@H]1[C@@H](N(Cc2cc3ccccc3o2)C(=O)c2ccc(C)cc2)c2cc(OCCCO)ccc2N1C(=O)Cc1ccc(OC)cc1` (stereo partly drawn), 0.217. Under `CCOc1cc(C(O)C2C=CC3C(=O)N(C)C(=O)C3N2Nc2ccccc2)ccc1O` (stereo not drawn) stands 0.947; under `O=C(CS)NCCCCCCNC(=O)[C@H]1C[C@H]2C(=O)N[C@@H](Cc3ccccc3)C(=O)N2[C@H]1c1ccc(O)cc1`, 1.1; under `CC(c1ccccc1)C(O)C1C=CC2C(=O)N(c3ccccc3)C(=O)C2N1Nc1ccc([N+](=O)[O-])cc1` (stereo not drawn), 1.12. Compound `COc1ccccc1CN1C(=O)c2ccccc2[C@@]2(Cc3ccccc3N(CC(F)(F)F)C2=O)[C@@H]1c1ccc(CO)cc1` returned a composite z-score of 0.331. In turn, `COC(=O)C(CC#Cc1ccc2c(c1)[C@]1(C(=O)N2)[C@H](C(=O)N2CCN(c3ncccn3)CC2)[C@H]2C(=O)O[C@H](c3ccccc3)[C@H](c3ccccc3)N2[C@@H]1c1ccc(OCCO)cc1)C(=O)OC` gave a composite z-score of 1.07.

Take `[N-]=[N+]=Nc1ccccc1[C@@H]1OC(c2ccc(OCCCO)cc2)=N[C@]1(Cc1ccccc1)C(=O)NCC(O)CO` (stereo partly drawn): the composite z-score was determined as 0.468.

`Cc1cc(C)c(C(O)C2C=CC3C(=O)NC(=O)C3N2Nc2ccc(Cl)cc2Cl)c(C)c1` (stereo not drawn) registered a composite z-score of 1.09.

Turning to `COC(=O)c1c2oc(c1C(=O)OC)C(=O)N(Cc1ccccc1)Cc1cn(nn1)C[C@H](Cc1ccccc1)NC(=O)N[C@H](CO)CC2`, the composite z-score came out at 0.861. The result for `C=CCNC(=O)[C@H]1[C@@H]2C(=O)O[C@@H](c3ccccc3)[C@@H](c3ccccc3)N2[C@@H](c2ccc(O)cc2)[C@]12C(=O)N(C(=O)OCCOC)c1ccccc12` reads 0.745.

For the origin of these results see PubChem BioAssay.
